Test results as given in PubChem BioAssay AID1159580 (chemical genetic matrix, 2015).
Out of some 5,500 compounds screened, about 2,000 (36%) were called active. Inconclusive results (about 18%) are left out. Cut-off read from the data, not from the text of the source: active = normalized growth mostly below about 0.91 (no sharp cut-off); inconclusive = no clear call, values can overlap the other calls; inactive = mostly above about 0.92. The list shows a part of the results.

Test: chemical genetic growth profiling, strain panel (AID 1159580);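 note: tested at 20 µM; growth read once vehicle control cultures reached saturation at 30 °C; 1 = growth at the plate median or of vehicle wells; lower values mean less growth of the strain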
Conditions: growth OD
[1] = S. cerevisiae deletion strains, locus YDL101C, strain DUN1, active compounds read low
[2] = S. cerevisiae deletion strains, locus YHR030C, strain SLT2, active compounds read low

Measured: normalized growth

N=C(N)SCc1c(F)cccc1Cl
inactive: S. cerevisiae deletion strains, locus YAL013W, strain DEP1, active compounds read low 0.996 | S. cerevisiae deletion strains, locus YBR229C, strain ROT2, active compounds read low 0.986 | S. cerevisiae deletion strains, locus YCL061C, strain MRC1, active compounds read low 1.01 | [1] 0.968 | S. cerevisiae deletion strains, locus YDL134C, strain PPH21, active compounds read low 1 | S. cerevisiae deletion strains, locus YDR150W, strain NUM1, active compounds read low 0.984 | S. cerevisiae deletion strains, locus YEL061C, strain CIN8, active compounds read low 0.98 | S. cerevisiae deletion strains, locus YGR078C, strain PAC10, active compounds read low 0.989 | S. cerevisiae deletion strains, locus YGR229C, strain SMI1, active compounds read low 0.998 | [2] 0.947 | S. cerevisiae deletion strains, locus YHR087W, strain rtc3, active compounds read low 0.978 | S. cerevisiae deletion strains, locus YJR043C, strain POL32, active compounds read low 0.99 | S. cerevisiae deletion strains, locus YJR075W, strain HOC1, active compounds read low 0.991 | S. cerevisiae deletion strains, locus YKL190W, strain CNB1, active compounds read low 0.983 | S. cerevisiae deletion strains, locus YLR039C, strain RIC1, active compounds read low 0.978 | S. cerevisiae deletion strains, locus YLR058C, strain SHM2 (second series), active compounds read low 0.986 | S. cerevisiae deletion strains, locus YLR085C, strain ARP6, active compounds read low 0.993 | S. cerevisiae deletion strains, locus YLR262C, strain YPT6, active compounds read low 0.989 | S. cerevisiae deletion strains, locus YML094W, strain GIM5, active compounds read low 0.935 | S. cerevisiae deletion strains, locus YMR219W, strain ESC1, active compounds read low 1 | S. cerevisiae deletion strains, locus YMR263W, strain SAP30, active compounds read low 1.04 | S. cerevisiae deletion strains, locus YNL128W, strain TEP1, active compounds read low 0.968 | S. cerevisiae deletion strains, locus YNL153C, strain GIM3, active compounds read low 1.01 | S. cerevisiae deletion strains, locus YNL298W, strain CLA4 (second series), active compounds read low 0.96 | S. cerevisiae deletion strains, locus YNL322C, strain KRE1, active compounds read low 0.982 | S. cerevisiae deletion strains, locus YNR030W, strain Alg12, active compounds read low 0.975 | S. cerevisiae deletion strains, locus YPL055C, strain LGE1, active compounds read low 0.956 | S. cerevisiae deletion strains, locus YPL241C, strain CIN2, active compounds read low 1.12 | S. cerevisiae deletion strains, locus YPR135W, strain CTF4, active compounds read low 0.896 | S. cerevisiae strains, strain wild type, active compounds read low 0.986

N/C(=N/OCc1c(F)cccc1Cl)c1ccc(Cl)cc1
active: [2] 0.721 | S. cerevisiae deletion strains, locus YHR079C, strain IRE1, active compounds read low 0.326 | S. cerevisiae deletion strains, locus YLR113W, strain HOG1, active compounds read low 0.785 | S. cerevisiae deletion strains, locus YPL256C, strain CLN2, active compounds read low 0.767
inactive: S. cerevisiae deletion strains, locus YAR019C, strain CDC15, active compounds read low 0.914 | S. cerevisiae deletion strains, locus YBL105C, strain PKC1, active compounds read low 0.922 | S. cerevisiae deletion strains, locus YBR135W, strain CKS1, active compounds read low 0.929 | S. cerevisiae deletion strains, locus YBR136W, strain MEC1, active compounds read low 0.92 | S. cerevisiae deletion strains, locus YBR160W, strain CDC28, active compounds read low 0.932 | S. cerevisiae deletion strains, locus YDL017W, strain CDC7, active compounds read low 0.921 | S. cerevisiae deletion strains, locus YDL028C, strain MPS1, active compounds read low 0.93 | [1] 0.921 | S. cerevisiae deletion strains, locus YDL108W, strain KIN28, active compounds read low 0.922 | S. cerevisiae deletion strains, locus YDL132W, strain cdc53, active compounds read low 0.95 | S. cerevisiae deletion strains, locus YDL214C, strain PRR2, active compounds read low 0.91 | S. cerevisiae deletion strains, locus YDR052C, strain DBF4, active compounds read low 0.941 | S. cerevisiae deletion strains, locus YDR054C, strain cdc34, active compounds read low 0.905 | S. cerevisiae deletion strains, locus YDR226W, strain ADK1, active compounds read low 0.905 | S. cerevisiae deletion strains, locus YDR477W, strain SNF1, active compounds read low 0.92 | S. cerevisiae deletion strains, locus YER123W, strain YCK3, active compounds read low 0.934 | S. cerevisiae deletion strains, locus YER133W, strain GLC7, active compounds read low 0.912 | S. cerevisiae deletion strains, locus YFL009W, strain cdc4, active compounds read low 0.913 | S. cerevisiae deletion strains, locus YFL029C, strain CAK1, active compounds read low 0.922 | S. cerevisiae deletion strains, locus YFR003C, strain YPI1, active compounds read low 0.924 | S. cerevisiae deletion strains, locus YFR019W, strain FAB1, active compounds read low 0.914 | S. cerevisiae deletion strains, locus YFR028C, strain CDC14, active compounds read low 0.94 | S. cerevisiae deletion strains, locus YGR040W, strain KSS1, active compounds read low 0.919 | S. cerevisiae deletion strains, locus YGR052W, strain FMP48, active compounds read low 0.925 | S. cerevisiae deletion strains, locus YGR092W, strain DBF2, active compounds read low 0.824 | S. cerevisiae deletion strains, locus YHR082C, strain KSP1, active compounds read low 0.974 | S. cerevisiae deletion strains, locus YHR205W, strain SCH9, active compounds read low 0.765 | S. cerevisiae deletion strains, locus YIL147C, strain SLN1, active compounds read low 0.916 | S. cerevisiae deletion strains, locus YJL095W, strain BCK1, active compounds read low 0.842 | S. cerevisiae deletion strains, locus YJL128C, strain PBS2, active compounds read low 0.945 | S. cerevisiae deletion strains, locus YJL157C, strain FAR1, active compounds read low 0.929 | S. cerevisiae deletion strains, locus YJR016C, strain ILV3, active compounds read low 0.929 | S. cerevisiae deletion strains, locus YJR066W, strain TOR1 (second series), active compounds read low 0.962 | S. cerevisiae deletion strains, locus YJR066W, strain TOR1, active compounds read low 0.93 | S. cerevisiae deletion strains, locus YKL048C, strain ELM1, active compounds read low 0.903 | S. cerevisiae deletion strains, locus YKL067W, strain YNK1, active compounds read low 0.923 | S. cerevisiae deletion strains, locus YKL101W, strain HSL1, active compounds read low 0.911 | S. cerevisiae deletion strains, locus YKL193C, strain SDS22, active compounds read low 0.907 | S. cerevisiae deletion strains, locus YKL203C, strain TOR2, active compounds read low 0.997 | S. cerevisiae deletion strains, locus YLR133W, strain CKI1, active compounds read low 0.935 | S. cerevisiae deletion strains, locus YLR403W, strain SFP1, active compounds read low 0.847 | S. cerevisiae deletion strains, locus YML070W, strain DAK1, active compounds read low 0.909 | S. cerevisiae deletion strains, locus YMR001C, strain CDC5, active compounds read low 0.916 | S. cerevisiae deletion strains, locus YMR205C, strain PFK2 (second series), active compounds read low 0.886 | S. cerevisiae deletion strains, locus YMR277W, strain FCP1, active compounds read low 0.919 | S. cerevisiae deletion strains, locus YNL006W, strain LST8, active compounds read low 0.928 | S. cerevisiae deletion strains, locus YNL020C, strain ARK1, active compounds read low 0.926 | S. cerevisiae deletion strains, locus YNL161W, strain CBK1, active compounds read low 0.916 | S. cerevisiae deletion strains, locus YNL183C, strain NPR1, active compounds read low 0.956 | S. cerevisiae deletion strains, locus YNL207W, strain RIO2, active compounds read low 0.903 | S. cerevisiae deletion strains, locus YNL222W, strain SSU72, active compounds read low 0.933 | S. cerevisiae deletion strains, locus YNL307C, strain MCK1 (second series), active compounds read low 0.917 | S. cerevisiae deletion strains, locus YOL078W, strain AVO1, active compounds read low 0.915 | S. cerevisiae deletion strains, locus YOL136C, strain PFK27, active compounds read low 0.901 | S. cerevisiae deletion strains, locus YOR061W, strain CKA2, active compounds read low 0.966 | S. cerevisiae deletion strains, locus YOR119C, strain RIO1, active compounds read low 0.983 | S. cerevisiae deletion strains, locus YOR231W, strain MKK1, active compounds read low 0.932 | S. cerevisiae deletion strains, locus YOR329C, strain SCD5, active compounds read low 0.915 | S. cerevisiae deletion strains, locus YPL031C, strain PHO85, active compounds read low 0.902 | S. cerevisiae deletion strains, locus YPL153C, strain RAD53, active compounds read low 0.933 | S. cerevisiae deletion strains, locus YPL204W, strain HRR25, active compounds read low 0.908 | S. cerevisiae deletion strains, locus YPL209C, strain IPL1, active compounds read low 0.919 | S. cerevisiae deletion strains, locus YPR025C, strain CCL1, active compounds read low 0.926 | S. cerevisiae deletion strains, locus YPR106W, strain ISR1, active compounds read low 0.915 | S. cerevisiae deletion strains, locus YPR111W, strain DBF20, active compounds read low 0.911 | S. cerevisiae deletion strains, strain NNK1, active compounds read low 0.899 | S. cerevisiae deletion strains, strain TSCII, active compounds read low 0.91
